# Bioassay records from PubChem BioAssay.
# A selection: hits, their analogues and other compounds. The true share with any hit is near 2.7%.
# rTrxR1 inhibitor: rat TrxR1 inhibition; O89049; recombinant rTrxR1, NADPH fluorescence consumption, selenite substrate; Potency, µM (highest dose often 114 µM), hits mostly inhibitors; 390,000 tested, 1% active; AID 588453; further: nearly all actives have a fitted effect of over 65% in size
# Target sequence (O89049 whole entry, looked up): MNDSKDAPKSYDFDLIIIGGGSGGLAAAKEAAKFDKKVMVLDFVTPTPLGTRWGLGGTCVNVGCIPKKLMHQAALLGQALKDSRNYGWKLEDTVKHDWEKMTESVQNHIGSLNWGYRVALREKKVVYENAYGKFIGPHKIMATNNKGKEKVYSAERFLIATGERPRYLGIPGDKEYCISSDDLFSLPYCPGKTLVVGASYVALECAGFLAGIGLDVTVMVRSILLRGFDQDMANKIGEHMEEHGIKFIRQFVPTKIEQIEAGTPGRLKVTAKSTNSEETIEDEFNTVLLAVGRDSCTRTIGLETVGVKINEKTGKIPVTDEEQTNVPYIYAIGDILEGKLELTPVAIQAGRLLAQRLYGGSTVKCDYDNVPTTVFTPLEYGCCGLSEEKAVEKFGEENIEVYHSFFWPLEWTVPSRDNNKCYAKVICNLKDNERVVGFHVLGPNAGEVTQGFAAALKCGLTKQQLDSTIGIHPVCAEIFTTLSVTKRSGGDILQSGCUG
#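 Rat TrxR1 (90 nM in the dispensed reagent) was pre-reduced with 400 uM NADPH for 5 min at room temperature, then incubated with compound for 15 min. After 400 uM selenite was added, NADPH fluorescence (Ex 340/Em 450 nm) was followed for 8 min.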
# HEK293 tox: cytotoxicity in counter-screen for GLP-1R inverse agonists. HEK293 cAMP-luciferase reporter cells, luminescence, 24 h. Potency, µM (titrated, usually from 38.3 µM), hits mostly inhibitors. 410,000 tested, 0.13% active. AID 624418;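 further: loss of luciferase light is scored as toxicity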
#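 A 23 nL compound transfer followed 12 hours of cell culture at 37 deg C; exposure then lasted 24 hr. Luciferase assay detection reagent was dispensed and plates read for luminescence after a 12 min room-temperature wait.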
# IDH1 R132H inh: inhibitors of human mutant IDH1 R132H; O75874; IDH1-R132H enzyme, NADPH consumption, diaphorase/resazurin fluorescence; Potency, µM (series often up to 76.6 µM), usual class: inhibitors; 390,000 tested, 0.093% active; further: nearly all actives have a fitted effect of over 65% in size
#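 IDH1-R132H (0.5 ug/mL dispensed) in pH 7.5 Tris buffer was preincubated 30 min with compound, then given a substrate mix of 0.016 mM NADPH and 2 mM alpha-KG for 80 min at room temperature; remaining NADPH was read by diaphorase/resazurin fluorescence.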
# GLP1R inv ag: GLP-1 receptor (human) inverse agonism; HEK293 GLP-1R CRE-luciferase, luminescence, 24 h; GLP-1R form is constitutively active; AID 624417; 410,000 tested, 1.6% active; Potency, µM (doses to about 38.3 µM), most hits filed as inhibitors; P43220; further: nearly all actives have a fitted effect of over 55% in size
#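 HEK293 cells stably co-expressing a cAMP-responsive luciferase reporter and constitutively active GLP-1R were seeded, incubated 12 h, then exposed to compounds for 24 h at 37 C. Luminescence was read 12 min after detection reagent; inverse agonists lower signal.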
# GLP-1R agonist: GLP-1 receptor (human) agonism; P43220; HEK293 GLP-1R CRE-luciferase, luminescence, 4-6 h; cells express a hypersensitive GLP-1R form; Potency, µM (highest dose often 45.6 µM), hits mostly activators; 380,000 tested, 0.007% active; AID 624172
# TrxR1 substrate: rat thioredoxin reductase 1 substrate activity | O89049 | purified TrxR1 substrate turnover, NADPH consumption readout | Potency, µM (highest dose often 114 µM) | 390,000 tested, 0.01% active | AID 588456; further: nearly all actives have a fitted effect of over 50% in size
#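 Rat TrxR1, dispensed at 90 nM, was prereduced with 400 uM NADPH (final) for 5 min at ~22 deg C, then incubated with compound 15 min before 400 uM selenite. A first-read NADPH fluorescence drop versus no-compound background flagged substrates.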
# Hits are given with their value; 0 = inactive; ? = inconclusive; - = no result shown; [ ] = another dose, or the depositor's remark. The call rests on the fitted dose curve; in most records, active means well fitted curve in the direction sought with a large enough effect; inconclusive means small, poorly fitted or top-dose-only effect, or another doubt; inactive means no such curve, though single readings can be large; an effect the other way counts as inactive or inconclusive.
SMILES,rTrxR1 inhibitor,HEK293 tox,IDH1 R132H inh,GLP1R inv ag,GLP-1R agonist,TrxR1 substrate
Cc1occc1C(=O)NCCCCNC(=O)c1ccoc1C,?,0,0,0,0,0
CC(C)C1C(c2ccccc2)N(C)C(c2ccccc2)CC1(O)c1ccccc1 (stereo unspecified),0,0,0,0,0,0
CC(C)CCCCCCNC(=S)Nc1ccc(S(=O)(=O)N2CCOCC2)cc1,0,?,0,3.5µM,0,0
O=c1c(-c2cc(-c3ccccc3)nc3c2COc2ccc(Cl)cc2-3)coc2ccc(F)cc12,0,0,0,0,0,0
COCCNC(=O)c1cc2sc3ccccc3c2s1,0,0,0,0,0,0
COC(=O)/C=C/c1ccccc1S(=O)(=O)N(Cc1ccccc1)Cc1ccco1,?,0,0,2.2µM,0,0
COc1ccc(NC(=O)/C(C#N)=C/c2ccc(Sc3nncn3C)c([N+](=O)[O-])c2)cc1,50.1µM,0,0,0,0,0
CN1C(=S)SC(N(O)C(=O)Nc2ccc(Cl)c(Cl)c2)C1(C)C (stereo unspecified),0,0,0,10µM,0,0
CC1CCc2nc3sc4c(c3c(N)c2C1)CCCC4 (stereo unspecified),0,?,0,?,0,0
O=C(CN1CCN(c2ncc(C(F)(F)F)cc2Cl)CC1)N1CCN(c2ncc(C(F)(F)F)cc2Cl)CC1,0,0,0,4.47µM,0,0
CC(C)Cn1c(N)c(C(=O)COC(=O)c2ccc(Br)cc2)c(=O)n(C)c1=O,0,0,0,10µM,0,0
CN(CCCNC(=O)CSc1cc(=O)n(C)c2cc(Cl)ccc12)Cc1ccccc1,0,0,0,7.9µM,0,0
Cc1c(Cl)ccc2c(C(=O)NCCCn3nccc3C)cc(-c3ccccn3)nc12,0,0,0,?,0,0
CCN(CC)CCNCC(O)(c1ccc(Cl)cc1)c1ccc(Cl)cc1,0,0,0,8.9µM,0,0
Cc1ccc(-c2nc(CS(=O)(=O)CC(=O)NCCc3ccccc3)c(C)o2)cc1,0,0,0,0,-,0
COc1cccc(N2CC(NC(=O)C3CC3)CC2=O)c1 (stereo unspecified),0,0,0,0,-,0
S=C1NC2(CCCCC2)NN1c1ccccc1,0,0,0,?,0,0
CC(C)(C)c1ccc(Cn2cnc3c(cnn3C(C)(C)C)c2=O)cc1,0,-,-,-,-,0
CCC(C)NC(=S)Nc1ccc2nc(N3CCN(CC)CC3)cc(C)c2c1 (stereo unspecified),0,?,0,3.5µM,0,0
Cc1c(C)n(Cc2ccc(F)cc2)c2ccc(C(=O)NCCCN3CCOCC3)cc12,0,0,0,?,0,0
COc1ccc(-c2cc(NC=O)c3ncc(-c4ccc(OC)c(OC)c4)n3c2)c(OC)c1,-,?,-,0,2.5µM,-
O=C(Nc1ccc(Br)cc1Cl)c1cnn2c1NC(=C1CC1)C=C2C(F)F,0,-,-,-,-,0
CCOc1cc(C(=O)OCc2cc(=O)n3c(C)csc3n2)cc(OCC)c1OCC,0,0,0,0,-,0
COc1ccc(OC)c(NC(=O)c2ccc(CN3CCc4ccccc4C3)cc2)c1,0,0,0,11µM,0,0
COc1ccc(CC(=O)Nc2ccc(-c3nc4ccccc4s3)cc2Cl)cc1OC,0,0,0,?,-,0
SMILES,rTrxR1 inhibitor,HEK293 tox,IDH1 R132H inh,GLP1R inv ag,GLP-1R agonist,TrxR1 substrate
CCOc1cccc2sc(N(CCCN(C)C)C(=O)c3ccc(S(=O)(=O)N(C)CC4CCCO4)cc3)nc12 (stereo unspecified),0,0,0,?,0,0
Cc1ccc(S(=O)(=O)NC(C)(C)CN2CCC(Cc3ccccc3)CC2)cc1,0,0,0,2.51µM,0,0
Nc1sc(Cc2ccccc2)cc1C(=O)c1c(-c2ccccc2)[nH]c2ccccc12,-,?,-,5.6µM,-,-
Cc1ccc(S(=O)(=O)N2CCN(c3nc(-c4ccncc4)nc4ccccc34)CC2)cc1,44.7µM,-,-,-,-,0
Cc1cccc(NC(=S)NCCc2ccccc2)n1,0,4µM,0,?,0,0
O=C1C=CC(=Nc2ccc(F)cc2)O1,7.1µM,0,0,0,0,0
COc1ccc(C(=O)Nc2ccc3c(c2)OCCO3)cc1,0,0,0,12.6µM,0,0
